Screens from PubChem BioAssay.
Compounds with a hit are over-represented: about 12% of the library has one in this group of screens.
AmpC inh no detg: inhibitors of E. coli AmpC beta-lactamase without detergent | P00811 | AmpC nitrocefin hydrolysis, absorbance 480 nm, 0.0001% Triton | Potency, µM (doses to about 57.1 µM), for inactives: at the highest dose activity change, negative = inhibition, usual class: inhibitors | 330,000 compounds, 0.52% hits | AID 485341;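 further: plate controls were no compound for no effect and no enzyme for full effect; nearly all actives have a fitted effect of over 20% in size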
Target sequence (P00811 whole entry, looked up): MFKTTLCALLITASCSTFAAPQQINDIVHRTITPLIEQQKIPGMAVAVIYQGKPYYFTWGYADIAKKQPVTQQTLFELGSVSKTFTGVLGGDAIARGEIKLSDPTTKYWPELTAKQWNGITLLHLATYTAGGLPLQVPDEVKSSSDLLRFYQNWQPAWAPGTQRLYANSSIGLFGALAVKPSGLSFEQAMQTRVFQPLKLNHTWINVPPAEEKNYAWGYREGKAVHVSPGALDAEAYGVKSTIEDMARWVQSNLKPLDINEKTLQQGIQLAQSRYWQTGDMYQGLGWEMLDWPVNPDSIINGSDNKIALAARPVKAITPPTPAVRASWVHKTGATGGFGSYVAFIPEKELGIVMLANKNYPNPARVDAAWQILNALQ
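AmpC (5.3 nM in the dispensed reagent) in 20 mM phosphate pH 7.0 with 0.01% (detergent screen) or 0.0001% Triton X-100 was preincubated with compounds for 15 min at room temperature. Nitrocefin was then added from an 800 uM solution, and hydrolysis was followed at 480 nm.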
Sm TGR inh: S. mansoni TGR enzyme inhibition; Q962Y6; Potency, µM (doses to about 114 µM), without a hit: top-dose activity change, negative = inhibition, usual class: inhibitors; AID 485364; purified TGR, DTNB reduction, TNB absorbance 405 nm; 360,000 compounds, 3% hits; further: on the % scale 0 is the no-effect control and ±100 the full control effect; nearly all actives have a fitted effect of over 60% in size
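Kinetic colorimetric format: TGR-catalysed, NADPH-driven DTNB reduction monitored via TNB absorbance. Enzyme dispensed at 20 nM; compound exposure 15 min at room temperature before reaction start.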
Pf growth 48h: P. falciparum growth inhibition at 48 hours (one generation) | P. falciparum luciferase growth in erythrocytes, 48 h | Potency, µM (highest dose often 28.7 µM), for the others: at the highest dose activity change, negative = inhibition, most hits filed as inhibitors | 310,000 compounds, 5.9% hits; further: on the % scale 0 is the no-effect control and ±100 the full control effect
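Luminescence readout; reporter = integrated firefly luciferase in P. falciparum. RBC culture at 2% hematocrit, 0.1% parasitemia final, 37 C/5% CO2; decreased signal taken as growth inhibition.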
SARS PLP yeast: SARS-CoV PLP inhibition in yeast | AID 485353 | 330,000 compounds, 0.19% hits | S. cerevisiae expressing SARS-CoV PLpro, growth rescue | Potency, µM (highest dose often 32.9 µM), for inactives: at the highest dose activity, positive = growth rescue, hits mostly activators; calls by dose curve; further: 0% is about no effect; nearly all actives have a fitted effect of over 55% in size
Pf growth 96h: P. falciparum growth inhibition at 96 hour, primary screen for plastid delayed-death inhibitors; Potency, µM (doses to about 28.7 µM), without a hit: at the highest dose activity change, negative = inhibition, usual class: inhibitors; 320,000 compounds, 6.9% hits; AID 504834; P. falciparum luciferase reporter growth, 96 h; further: on the % scale 0 is the no-effect control and ±100 the full control effect
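Plates of compound plus infected erythrocytes (2% hematocrit, 0.05% parasitemia final) incubate 96 hours, 37 C, 5% CO2. Detection reagent added; reduced luminescence from the parasites' luciferase reporter flags inhibition.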
AmpC inh detg: inhibitors of E. coli AmpC beta-lactamase with detergent. AmpC hydrolysis of nitrocefin, absorbance 480 nm, 0.01% Triton. Potency, µM (highest dose often 114 µM), inactives show at the highest dose activity change, negative = inhibition, hits mostly inhibitors. 370,000 compounds, 0.041% hits. AID 485294;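 further: 0% = no-compound wells and -100% = no-enzyme wells; nearly all actives have a fitted effect of over 25% in size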
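20 mM phosphate pH 7.0 + 0.01% (detergent screen) or 0.0001% Triton X-100; 5.3 nM AmpC reagent; cpd preinc 15 min RT; nitrocefin (800 uM stock) to start; A480 q20 s × 4 min; Activity was normalised to no-enzyme and no-compound control wells.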
Numbers without * were called inactive; i = inactive; ? = inconclusive; / = no result given; [ ] = dose if it differs, or a comment. Unless noted, the call rests on the fitted dose curve; in most records, active means well fitted curve in the direction sought with a large enough effect; inconclusive means small, poorly fitted or top-dose-only effect, or another doubt; inactive means no such curve, though single readings can be large; an effect the other way counts as inactive or inconclusive. Potency means the concentration at half of the fitted maximal effect.

SMILES	AmpC inh no detg	Sm TGR inh	Pf growth 48h	SARS PLP yeast	Pf growth 96h	AmpC inh detg
O=c1oc2ccccc2c(O)c1Cc1c(O)c2ccccc2oc1=O	/	/	3%[12.8 µM]	/	-13%[12.8 µM]	/
COc1ccccc1C(=O)N(Cc1ccc(Cl)cc1)C1CCS(=O)(=O)C1 (stereo not given)	28%	-6%	-7%	12%	12µM*	6%
Cc1ccc(CNC(=O)CCC(=O)Nc2nnc(C(C)C)s2)cc1	-4%	-1%	23%	11%	37%	-14%
COc1cc2nc(SCc3ccc(F)cc3)n(Cc3cccs3)c(=N)c2cc1OC	30%	-26%	?	-8%	?	?
Cc1ccc(-c2csc(NC(=O)C3CSC4(C)CCC(=O)N34)n2)cc1 (stereo not given)	-14%	56µM*	0%	8%	-7%	-4%
CCCN(C(=O)Cc1coc2cc(OC)ccc12)C1CCS(=O)(=O)C1 (stereo not given)	-12%	/	/	11%	/	/
CC(C)(C)OC(=O)NC1CNNC1=O (stereo not given)	-6%	-5%	28%	-1%	35%	-5%
COc1ccccc1CNC(=O)C(=O)NCCC1CCCCN1S(=O)(=O)c1cccs1 (stereo not given)	-23%	-5%	?	-3%	12µM*	-11%
CCC1(c2ccccc2)C(=O)N(C(=O)OC(C)(C)C)N1C(=O)OC(C)(C)C (stereo not given)	0%	-25%	13µM*	4%	?	-7%
COc1ccc(-c2c[n+]3c4n2CCCCC4=C(c2ccccc2)C3)cc1	-2%	-1%	?	-6%	6.6µM*	-3%
COc1ccc2cc(C(c3nnnn3Cc3ccccc3)N3CCCCCC3)c(=O)[nH]c2c1 (stereo not given)	6%	20µM*	?	-9%	?	-3%
COc1cccc(NC(=O)Nc2ccc3c(c2)N(C)C(=O)CS3)c1	3.2µM*	0%	?	-9%	183%	-7%
Cc1ccc(NC(=O)c2c(NC(=O)C(F)(F)F)sc3c2CCCCC3)cc1	/	-6%	/	/	/	-1%
O=C(NC1CCCCC1)C(c1ccc2ncccc2c1)N(Cc1ccc(F)cc1)C(=O)c1ccc2c(c1)OCCO2 (stereo not given)	24%	7%	?	-3%	10µM*	?
N#C/C(=C\c1ccc(N2CCOCC2)cc1)c1ccccc1	0%	-6%	294%	-12%	368%	-1%
Cc1ccc(S(=O)(=O)NCCc2csc3nc(-c4ccccc4C)nn23)cc1	/	3%	/	/	/	-6%
CCOC(=O)C1(CC2CCCCO2)CCN(C(=O)Nc2ccccc2SC)CC1 (stereo not given)	27%	6%	?	-1%	12µM*	6%
Cc1ccc(C)c(CSc2nnc3[nH]c(=O)cc(C)n23)c1	/	7%	/	/	/	1%
Clc1cc2cccnc2c2ncccc12	1%	-26%	12µM*	8%	12µM*	1%
O=C(NCCN1CCOCC1)c1ccc2c(c1)N(Cc1ccc(F)cc1)C(=O)CS2	45µM*	-25%	-10%	0%	-21%	?
CCOc1ccccc1NC(=O)Cn1cc(C(=O)c2cccc(OC)c2)c(=O)c2ccc(C)nc21	/	0%	/	/	/	2%
Cc1nc(C)c(CCNC(=O)c2ccccc2Br)s1	-22%	-8%	5%	16%	-25%	?
CCCCCC(=O)Nc1cc(S(=O)(=O)N2CCCCC2)ccc1N1CCOCC1	82%	-12%	13µM*	-3%	?	-12%
Cc1cccc2cc(CN(Cc3ccc(F)cc3)Cc3nnnn3C3CCCC3)c(=O)[nH]c12	-3%	17%	-9%	0%	153%	?
Oc1c(Cl)cc(Cl)cc1C=Nc1ccccc1N1CCCC1	-20%	16µM*	?	-50%	?	?
SMILES	AmpC inh no detg	Sm TGR inh	Pf growth 48h	SARS PLP yeast	Pf growth 96h	AmpC inh detg
CCc1cccc(C)c1NC(=O)C1CCN(c2nnc(C)c3c(C)n(-c4ccccc4)nc23)CC1	/	0%	/	/	/	24%
Cc1ccccc1NC(=O)C1Cc2ccccc2CN1C(=O)OCc1ccccc1 (stereo not given)	-9%	3%	-23%	6%	13µM*	-1%
O=C(Nc1ccc(F)cc1F)Nc1csc2ccccc12	-40%	19%	4.7µM*	-6%	?	5%
COc1ccc(CCNC(=O)CSc2ccsc2[N+](=O)[O-])c(OC)c1	-30%	2%	?	1%	1.7µM*	?
COc1cc(OC)c(NC(=O)C2=C(C)C(=O)OC23CCCCC3)cc1Cl	/	-3%	/	/	/	-1%
Cc1ccccc1N(CC(=O)NCCc1ccccc1)C(=O)c1ccc(N2CCCC2)nc1	78%	5%	10µM*	-1%	?	?
O=C(Cn1ccn(-c2ccc(F)cc2)c(=O)c1=O)Nc1ccccc1C(F)(F)F	/	-3%	/	/	/	-1%
CSc1nnc(C(C)c2ncc(C(F)(F)F)cc2Cl)n1C (stereo not given)	-14%	-11%	6%	-2%	-14%	3%
CCCSc1ccccc1C(=O)N1CCN(C(=O)c2ccco2)CC1	40%	-18%	-9%	2%	28%	0%
CCN(CC)CCn1c(SCC(=O)NCCC2=CCCCC2)nc2c(sc3ccccc32)c1=O	-10%	-2%	?	-1%	?	-2%
Oc1ccc(/C=N/NC(=S)Nc2cccnc2)c(O)c1	-29%	-17%	6.6µM*	?	0%	-13%
Cc1ccc(NC(=O)Nc2nc3ccccc3s2)cc1NC(=O)Nc1nc2ccccc2s1	-43%	-21%	2.1µM*	-1%	2.6µM*	-14%
O=[N+]([O-])c1ccccc1S(=O)(=O)NCc1ccco1	-13%	6%	-41%[1.15 µM]	9%	?	3%
CC(=O)c1c(C)[nH]c(C(=O)Nc2ccc(Cl)cc2F)c1C	-15%	6%	63%	-2%	20%	?
Fc1cccc(Cn2ccc(-c3ccc4c(c3)OCO4)n2)c1	-21%	1%	62%	-22%	63%	-9%
O=C(O)c1cccc(Sc2cc(Cl)ccc2C(=O)O)c1	-5%	-3%	21%	1%	?	-8%
O=C(NC1=C(Nc2ccc(F)cc2)C(=O)c2ccccc2C1=O)c1ccc(Cl)cc1	-30%	22µM*	0.52µM*	-41%	0.37µM*	1%
O=c1oc2c(CN3CCOCC3)c(O)c(Cl)cc2c2c1CCC2	1%	0%	1µM*	3%	2%	?
Cc1ccc(Oc2ccc(S(=O)(=O)N3CCOCC3)cc2C(N)=O)cc1C	40%	-2%	?	2%	10%	-8%
Cc1cccc(/C=N/NC(=O)c2cc(Br)ccc2OCc2ccccc2)n1	-21%	20%	?	-3%	-5%	-13%
Cc1cccc(C)c1OCc1n[nH]c(=S)o1	-15%	32µM*	9%	4%	10%	0%
CCC(=O)N1CCc2cc(S(=O)(=O)CCC(=O)N3CCN(c4cccc(C)c4)C(C)C3)ccc21 (stereo not given)	/	10%	/	/	/	2%
